The record followed here is PubChem BioAssay AID722 (NMMLSC, 2007).

As usually defined, the inhibition is the change of the read-out against control, counted positive when it falls.

The whole screen tested about 1,300 compounds, of which about 40 (3%) were called active. This excerpt belongs to a sample that is enriched for actives. A number with no mark means an inactive call. Rule as the data show it: active = inhibition above about 30%; inactive = the rest.

For the experiment, the target named is fMet-Leu-Phe receptor (Homo sapiens) (UniProt P21462). Nature of the experiment: FPR1 fluorescent ligand binding inhibitors, primary screen, cell-based, flow cytometry, SAR analysis (AID 722). The note with it: FPR-expressing cells, stronger effect = higher value, concentration not given here. For orientation: Flow cytometry measures light scatter and fluorescence of single cells or particles in a stream.
fMet-Leu-Phe receptor (Homo sapiens), sequence (P21462 whole entry, looked up): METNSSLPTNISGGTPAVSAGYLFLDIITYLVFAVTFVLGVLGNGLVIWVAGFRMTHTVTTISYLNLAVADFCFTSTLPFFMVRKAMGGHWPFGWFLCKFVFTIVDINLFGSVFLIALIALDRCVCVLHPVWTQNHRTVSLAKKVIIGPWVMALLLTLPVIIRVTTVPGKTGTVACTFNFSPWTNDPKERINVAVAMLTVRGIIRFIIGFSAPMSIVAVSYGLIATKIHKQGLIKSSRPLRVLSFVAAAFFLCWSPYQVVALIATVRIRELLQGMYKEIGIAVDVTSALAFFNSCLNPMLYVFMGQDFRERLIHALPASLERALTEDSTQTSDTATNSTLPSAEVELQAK
Turning to `CCc1c(C)nc2c(C#N)c[nH]n2c1=O`, the inhibition was 0.5%.

For `O=C1C(=O)N(Cc2cccnc2)C(c2ccc(Cl)cc2)/C1=C(\O)c1ccccc1` (stereo not drawn), the inhibition was 8.1%.

Consider `O=C(C1=C(O)C(=O)N(CCCn2ccnc2)C1c1ccc(Cl)cc1)c1cccs1` (stereo not drawn), for which the inhibition was 19.5%.

As to `Cc1[nH]n2c(=O)cc(Cc3ccccc3)nc2c1-c1ccccc1`, the inhibition is 6.8%.

For the compound `Cc1ccc(C)c(NC(=O)Cn2c(-c3nonc3N)nc3ccccc32)c1`, the inhibition is 5.3%.

On to `CCc1cc2c(=O)c(-c3nc4ccccc4[nH]3)c(C)oc2cc1OC(C)=O`, for which the inhibition was -0.7%.

In the case of `CCOC(=O)c1c(NC(=O)c2cccc(F)c2)sc2c1CCCC2`, the inhibition is -4%.

`CCOC(=O)c1cc2ccccc2n1CC(=O)c1ccccc1`: the inhibition was -0.2%.

For `COc1cccc(C2/C(=C(\O)c3ccc(F)cc3)C(=O)C(=O)N2Cc2cccnc2)c1` (stereo not drawn), the inhibition was 1%.

As for `CCCCCCOc1cccc(N2C(=O)C(=O)/C(=C(\O)c3ccccc3)C2c2cccc(F)c2)c1` (stereo not drawn), the inhibition is 56.3% (active).

In the case of `COc1ccc(C2/C(=C(\O)c3ccc(C)cc3)C(=O)C(=O)N2Cc2cccnc2)c(OC)c1` (stereo not drawn), the inhibition was 65.6% (active).

For `Cc1ccc(N2C(=O)CSC2c2ccc(C(C)C)cc2)cc1` (stereo not drawn), the inhibition is -5.6%.

`O=C(C1=C(O)C(=O)N(CCCn2ccnc2)C1c1cccnc1)c1cccs1` (stereo not drawn): the inhibition was 3.5%.

For the compound `O=C(O)CCc1oc2cc(O)ccc2c(=O)c1-c1nc2ccccc2[nH]1`, the inhibition was 11.1%.

In the case of `CCc1ccc(C2/C(=C(/O)c3ccc(OC)cc3)C(=O)C(=O)N2CCc2c[nH]c3ccccc23)cc1` (stereo not drawn), the inhibition was 3%.

As to `COc1ccc(C2/C(=C(/O)c3ccccc3)C(=O)C(=O)N2CCO)c(OC)c1` (stereo not drawn), the inhibition was -12.1%.

Regarding `CCCC(=O)N(Cc1ccco1)S(=O)(=O)c1cccc2cccnc12`, the inhibition was 97.6% (active).

Turning to `COc1cc(C2C(C(=O)c3cc4ccccc4o3)=C(O)C(=O)N2CCN(C)C)cc(OC)c1OC` (stereo not drawn), the inhibition was -6.9%.

As for `COc1cccc(N(Cc2nnc3n2CCCCC3)C(=O)Nc2ccccc2)c1`, the inhibition was -7.8%.

As to `COc1ccc(C2C(C(=O)c3cccs3)=C(O)C(=O)N2CCCN2CCOCC2)cc1` (stereo not drawn), the inhibition is 6.5%.

Regarding `O=C(C1=C(O)C(=O)N(CCc2ccccc2)C1c1ccc(Cl)cc1)c1cccs1` (stereo not drawn), the inhibition is 77.6% (active).

For `CCOC(=O)c1c(NC(=O)C2CCCC2)sc2c1CCC(CC)C2` (stereo not drawn), the inhibition is -13.3%.

In the case of `O=C1NC(c2ccccc2Cl)/C(=C(/O)c2ccc(Br)cc2)C1=O` (stereo not drawn), the inhibition is 8.6%.

Consider `O=C1C(=O)N(Cc2cccnc2)C(c2ccc(Br)cc2)/C1=C(\O)c1ccccc1` (stereo not drawn), for which the inhibition was -0.7%.

Take `CCOC(=O)C(C#N)C(c1ccc2c(c1)OCO2)c1ccccc1OC` (stereo not drawn): the inhibition is -0.7%.

For the compound `CCc1ccc(CN(Cc2ccco2)C(=O)c2ccccc2)cc1`, the inhibition is 2.2%.

Turning to `O=C(C1=C(O)C(=O)N(c2nncs2)C1c1ccccc1F)c1cccs1` (stereo not drawn), the inhibition was -6.8%.

Turning to `CC(=O)C1=C(O)C(=O)N(CCc2c(C)[nH]c3ccccc23)C1c1cccc(F)c1` (stereo not drawn), the inhibition is 65.2% (active).

Regarding `COc1ccc(Cn2c(=S)[nH]c3cc4ccccc4cc3c2=O)cc1`, the inhibition was -2.8%.

`COc1ccc(C2C(C(=O)c3cc4ccccc4o3)=C(O)C(=O)N2CCN(C)C)cc1` (stereo not drawn): the inhibition is -8.1%.

For the compound `COc1ccc(C2C(C(=O)c3ccco3)=C(O)C(=O)N2CCN2CCOCC2)cc1OC` (stereo not drawn), the inhibition was -43.5%.

With `Cc1ccc(/C(O)=C2\C(=O)C(=O)NC2c2ccc(C)cc2)cc1` (stereo not drawn), the inhibition was -7.7%.

On to `N#Cc1c(N/C(=C\C(=O)c2ccccc2)C(=O)O)sc2c1CCC2`, for which the inhibition is 53% (active).

Take `CC(=O)C1=C(O)C(=O)N(Cc2ccco2)C1c1ccc(Br)cc1` (stereo not drawn): the inhibition was -1.5%.

Turning to `O=C1CC(c2cccc(Cl)c2Cl)C2=C(CC(c3cccs3)CC2=O)N1` (stereo not drawn), the inhibition is -15.7%.

For the compound `CCc1c(C)nc2c(-c3ccc(OC)cc3)c(C)[nH]n2c1=O`, the inhibition is 12.9%.

For the compound `CCOC(=O)c1cc(C)sc1NC(=O)c1ccc(OC)cc1`, the inhibition was -6.6%.

Turning to `COc1ccc(/C(O)=C2/C(=O)C(=O)N(CCCn3ccnc3)C2c2ccc(O)c(OC)c2)cc1` (stereo not drawn), the inhibition is -11%.

Consider `COc1ccc(/C(O)=C2/C(=O)C(=O)N(c3ccc(C)c(Br)c3)C2c2cccc(F)c2)cc1` (stereo not drawn), for which the inhibition is 20.6%.

Turning to `Cc1onc(-c2ccccc2Cl)c1C(=O)Oc1cccc(F)c1`, the inhibition was 3.6%.

Take `O=C(C1=C(O)C(=O)N(CCCn2ccnc2)C1c1cccc(Br)c1)c1ccco1` (stereo not drawn): the inhibition was 0.3%.

For `COc1cccc(C2C(C(C)=O)=C(O)C(=O)N2c2ccc(C)c(Br)c2)c1` (stereo not drawn), the inhibition is -9%.

As to `O=C1C(=O)N(CCCN2CCOCC2)C(c2cccnc2)/C1=C(\O)c1ccccc1` (stereo not drawn), the inhibition was -3.2%.

For `CCC(C)(C(=O)NC1CCCCC1)N(Cc1cccs1)C(C)=O` (stereo not drawn), the inhibition was 57.2% (active).

As for `N#CCn1c(=O)n(Cc2ccccc2)c(=O)c2oc3ccccc3c21`, the inhibition is -0.8%.

Regarding `COc1cccc(OC)c1C(=O)Oc1ccc2c(=O)c(-c3ccc(Cl)cc3)c(C(F)(F)F)oc2c1`, the inhibition is 4.7%.

As to `O=C1NC(c2cccc(F)c2)/C(=C(/O)c2ccc(Br)cc2)C1=O` (stereo not drawn), the inhibition is 17%.

`Cc1onc(-c2c(Cl)cccc2Cl)c1C(=O)N1CCC(C)CC1`: the inhibition was 5.9%.

Consider `O=C1C(=O)N(CCc2c[nH]c3ccccc23)C(c2ccc(Cl)cc2)/C1=C(/O)c1ccc(F)cc1` (stereo not drawn), for which the inhibition was 1.5%.

On to `COc1ccc(-c2c(C)[nH]n3c(=O)cc(Cc4ccccc4)nc23)cc1`, for which the inhibition was -1.1%.

On to `COc1ccc(NC(=O)C(NC(=O)Cc2cccs2)c2ccccc2)cc1` (stereo not drawn), for which the inhibition is -2.6%.

Regarding `Cc1ccc(C)c(Cn2c(=O)cc(C)c3c(C)nn(-c4cccc(F)c4)c32)c1`, the inhibition was -2.2%.

For `O=C(Oc1ccc2c(=O)c(Oc3ccccc3Cl)c(C(F)(F)F)oc2c1)c1cccs1`, the inhibition was -8.1%.

Take `COc1cccc(C(=O)N(Cc2ccco2)Cc2ccccc2F)c1`: the inhibition was -2.3%.

For `CC(=O)C1=C(O)C(=O)N(CCN2CCOCC2)C1c1ccc([N+](=O)[O-])cc1` (stereo not drawn), the inhibition is 5.7%.

As for `CCOC(=O)c1c(NC(=O)c2ccc(F)cc2)sc(C)c1C`, the inhibition was -3.4%.

As for `Cc1nc2c(-c3ccc(Cl)cc3)c[nH]n2c(=O)c1Cc1ccccc1`, the inhibition was -1.4%.

Turning to `Cc1cccc(C2CC(=O)NC3=C2C(=O)CC(c2cccs2)C3)c1` (stereo not drawn), the inhibition is 33.7% (active).
